Rows were chosen to be rich in hits. Some 3.4% of all compounds tested hit in one or more screens of this group.
FBW7 act = activators of human E3 ligase FBW7; AlphaScreen FBW7–phospho-cyclin E peptide binding, activator screen; normalized activity (activation), % at 26.1 µM; AID 1259310; Q969H0; hit rate 0.13% among 650,000; in the data active = normalized activity above about 1.9%;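 also: purified mutant Fbw7 with reduced substrate affinity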
MITF primary = inhibitors of human MITF | O75030 | AlphaScreen MITF homodimerization, bead proximity signal | inhibition, % at 2.6 µM | hit rate 0.91% among 650,000; in the data active = inhibition above about 50%
TEAD-YAP inh = TEAD-YAP interaction inhibition. HEK-TIYL cells, TEAD-Gal4/YAP UAS-luciferase luminescence. inhibition, % at 9.12 µM. hit rate 1.4% among 640,000. AID 1259422; in the data active = inhibition above about 32%
GPR151 ag = human GPR151 activation | Q8TDV0 | PathHunter beta-arrestin GPR151 cells, luminescence | activation, % at 11.2 µM | hit rate 1% among 650,000; in the data active = activation above about 4.9%
Target sequence (Q8TDV0 whole entry, looked up): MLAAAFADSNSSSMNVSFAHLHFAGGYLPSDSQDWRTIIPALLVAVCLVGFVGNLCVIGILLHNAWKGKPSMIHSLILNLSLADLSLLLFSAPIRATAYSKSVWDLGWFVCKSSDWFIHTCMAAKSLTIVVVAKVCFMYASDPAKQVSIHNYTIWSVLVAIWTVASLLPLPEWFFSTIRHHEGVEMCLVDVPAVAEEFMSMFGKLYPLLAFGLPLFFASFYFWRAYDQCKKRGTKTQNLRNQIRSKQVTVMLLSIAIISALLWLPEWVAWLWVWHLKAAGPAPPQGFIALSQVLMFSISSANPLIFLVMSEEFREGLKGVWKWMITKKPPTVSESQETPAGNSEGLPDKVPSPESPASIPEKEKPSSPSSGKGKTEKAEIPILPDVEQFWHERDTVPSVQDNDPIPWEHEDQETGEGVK
MITF inh conf = confirmation of human MITF inhibitors. shares compounds with MITF primary. AlphaScreen MITF homodimerization, biotin/His-MITF beads. inhibition, % at 2.6 µM. hit rate 16% among 4,700. AID 1259372;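 active = inhibition above a cutoff derived from the DMSO control wells, cut at about 28% in these data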;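 also: inhibitors lower the bead chemiluminescence by keeping MITF from dimerizing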
AlphaScreen DR = optically interferes with AlphaScreen signal in dose response; AID 1259373; hit rate 6% among 480; shares compounds with MITF primary; AlphaScreen optical interference counterscreen, cell-free; IC50, µM; call rule not given here
AlphaScreen intf2 = optically interferes with AlphaScreen signal. inhibition, % at 2.6 µM. shares compounds with MITF primary. hit rate 7.6% among 4,700. LysRS AlphaScreen counterscreen, signal interference, triplicate;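 active = inhibition above a cutoff derived from the DMSO control wells, cut at about 30% in these data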
Hits are given with their value; . = inactive; / = not tested or not shown.

SMILES | FBW7 act | MITF primary | TEAD-YAP inh | GPR151 ag | MITF inh conf | AlphaScreen intf2 | others
O=C(Nc1ccccc1C(F)(F)F)c1ccc(NC(=O)c2ccccc2C(=O)O)cc1 | . | 56 | . | . | . | .
O=C(NCC1CCCO1)C1CCC(Cn2c(SCC(=O)N3CCN(c4ccccc4)CC3)nc3ccccc3c2=O)CC1 (stereo not given) | . | . | . | . | / | /
CC(C)=CC(=O)Nc1nnc(Cc2ccccc2)s1 | . | 84 | . | . | . | .
COc1ccc(C(=O)N/C(=C\c2ccc([N+](=O)[O-])cc2)C(=O)Nc2ccc(C)c(C)c2)c(Cl)c1 | . | 61 | . | . | . | .
CC1(C)CC(=O)C2=C(C1)NC(=O)CC2c1ccc(C(C)(C)C)cc1 (stereo not given) | . | 70 | . | . | . | .
COCCCNC(=O)CN(c1ccc(C)cc1)S(=O)(=O)c1ccc(OC)cc1 | . | . | . | . | / | /
O=C(CCN1C(=O)c2ccccc2C1=O)Nc1cccc(I)c1 | . | . | . | . | / | /
NNC(=O)C(=O)NNc1ccccn1 | . | 69.5 | . | . | 74.2 | 100.6
Cc1cccc(CN2CCN(CC3CC=CCC3)CC2)c1 (stereo not given) | . | 67.0 | . | . | . | .
Cc1cccc(C)c1OCCOCCN1CCN(C)CC1 | . | 64.0 | . | . | . | .
C=CCOc1ccccc1CN1CCc2nnc(CNC(=O)C3CCCN(C)C3)n2CC1 (stereo not given) | . | . | . | . | / | /
O=C(O)CSc1nnc(-c2ccc3c(c2)OCO3)o1 | . | . | . | . | / | /
O=C(NCc1ccc2c(c1)OCO2)C1CCN(Cc2nc3ccccc3[nH]2)CC1 | . | 62.7 | . | . | . | .
CC(CCc1ccccc1)NCc1nc2ccsc2c(=O)[nH]1 (stereo not given) | . | 51.6 | . | . | . | .
CC(CCc1ccccc1)NCc1cc(NC(=O)c2ccccn2)cc(C(=O)N(C)C)c1 (stereo not given) | . | . | . | . | / | /
CN(C)CCNCCOc1ccc2ccccc2c1Br | . | 59 | . | . | . | .
CN(C)C(CNCC(=O)N1CCc2ccccc21)c1ccco1 (stereo not given) | . | 62.2 | . | . | . | .
O=C(N/N=C/c1ccc([N+](=O)[O-])o1)c1ccccc1 | . | . | . | . | / | /
Fc1ccccc1OCCCN1CCN(Cc2ccccc2)CC1 | . | 64.1 | . | . | . | .
Cc1ccc(-c2noc(C3CCCN(S(=O)(=O)c4ccc(C(C)(C)C)cc4)C3)n2)o1 (stereo not given) | . | 77.2 | . | . | . | .
C=CCNC(=S)N/N=C(\C)c1ccc2ccccc2c1 | . | . | . | . | / | /
COC(=O)CN(c1ccccn1)S(=O)(=O)c1ccccc1 | . | 61 | . | . | . | .
CCNc1nc(NCC)n2c(SCC(=O)c3ccc(C#N)cc3)nnc2n1 | . | . | . | . | / | /
O=C(NCCc1ccc(O)cc1)c1cnc(NCc2cccnc2)s1 | . | . | . | . | / | /
COc1cc(CN2CCN(Cc3ccc(C(F)(F)F)cc3)CC2)cc(OC)c1OC | . | 85 | . | . | . | .
SMILES | FBW7 act | MITF primary | TEAD-YAP inh | GPR151 ag | MITF inh conf | AlphaScreen intf2 | others
COc1ccc(-c2csc(Nc3ccccc3OC)n2)c(OC)c1 | . | . | . | . | / | /
O=C1N[C@H](Cc2ccc(O)cc2)C(=O)N2CCN(C(=O)NC3CCCCC3)C[C@H]12 | . | 76.4 | . | . | 70.0 | . | AlphaScreen DR=.
C/C(=N\N1CCOCC1)c1ccc(-n2ccnc2)cc1 | . | 76.5 | . | . | . | .
O=C1N=C(N2CCCC2)S/C1=C/c1ccc(O)cc1 | . | . | . | . | / | /
COc1cc(C=Nc2ccc(N(C)C)cc2)cc(I)c1O | . | 77 | . | . | 45 | . | AlphaScreen DR=.
CCn1c(SCCC#N)nnc1-c1ccc2[nH]c(C)c(C)c2c1 | . | . | . | . | / | /
COc1ccc2c(c1)C(C)=CC(C)(C)N2C(=O)CNC1CCCCC1 | . | . | . | . | / | /
NC1=NC2CCCCC2N1C(=O)c1ccc(Cl)cc1 (stereo not given) | . | . | . | . | / | /
Cc1ccc(OCCCN(C)C)c([N+](=O)[O-])c1 | . | 68 | . | . | . | .
O=C(Nc1ccc(Br)cn1)c1ccc(C2CCCCC2)cc1 | . | . | . | . | / | /
COc1ccc(/C=C2\SC(=S)NC2=O)cc1O | . | . | . | . | / | /
COc1ccc(OC)c(CN2CCN(Cc3cccc(C)c3)CC2)c1 | . | 70.0 | . | . | . | .
COc1cc(OC)c(OC)cc1CN1CCN(Cc2cccc(C)c2)CC1 | . | 83.1 | . | . | . | .
COc1ccc(CCNC(=O)C(=O)NCCC(C)C)cc1OC | . | . | . | . | / | /
CCOC(=O)NC(=S)N/N=C/c1ccccn1 | . | 64.1 | . | . | . | 31.8
CCS(=O)(=O)N1CCN(Cc2ccccc2OC)CC1 | . | 57.8 | . | . | . | .
O=C(COC(=O)CCCSc1nc2ccccc2s1)NCC(F)(F)F | . | . | . | . | / | /
CCCN1CCC(N2CCN(c3ccc([N+](=O)[O-])cc3)CC2)CC1 | . | 54.7 | . | . | . | .
COc1ccc(N2CCOCC2)cc1Nc1cc(Nc2ccccn2)c(C(F)(F)F)cn1 | . | . | . | . | / | /
Cc1ccc(CC2(CCC(=O)N3CCC(C)CC3)CCC(=O)N2)cc1 (stereo not given) | . | . | . | . | / | /
O=C(Nc1ccc(Oc2ccccc2)cc1)C1C2C=CC3(O2)C1C(=O)N(Cc1ccccc1Cl)C3C(=O)NC1CCCCC1 (stereo not given) | . | . | . | . | / | /
CCOc1cc(S(=O)(=O)n2ccnc2)ccc1Br | . | . | . | . | / | /
Cc1ccc(-c2cc3ncc(C#N)c(-c4cccc(C)c4)n3n2)cc1 | . | . | . | . | / | /
O=C1c2ccccc2C(=O)N1CN(Cc1ccccc1)CN1C(=O)c2ccccc2C1=O | . | . | . | . | / | /
CC(=O)N1CCN(C(c2ccc(F)cc2)c2ccc(F)cc2)CC1 | . | . | . | . | / | /
SMILES | FBW7 act | MITF primary | TEAD-YAP inh | GPR151 ag | MITF inh conf | AlphaScreen intf2 | others
CCOC(=O)c1c(NC(=O)c2ccc(Br)o2)sc(C(N)=O)c1C | . | . | . | . | / | /
CCOc1ccccc1C1C(C#N)=C(SCC(=O)Nc2ccc(Br)cc2)NC(=O)C1C(=O)OC (stereo not given) | . | 54.4 | . | . | . | .
C=CCc1ccc(OCCN(C)C)c(OC)c1 | . | 82 | . | . | . | .
COCCCNc1nccn2c(-c3cccc(CO)c3)cnc12 | . | . | . | . | / | /
CN(C)CCCN(CCCN(C)C)Cc1ccc(F)c(F)c1 | . | 56.0 | . | . | . | .
COC(CNC(=O)c1c(O)nc2cc(C)ccn2c1=O)OC | . | . | . | . | / | /
COC(=O)c1ccc(NC(=O)CSc2nc(=O)cc(N)n2-c2cccc(C)c2)cc1 | . | . | . | . | / | /
O=c1cc(-c2ccccc2O)oc2cc(O)ccc12 | . | . | . | . | / | /
Cc1ccc(C(=O)N(c2ccccc2)C2C=CS(=O)(=O)C2)cc1C (stereo not given) | . | . | . | . | / | /
